{"source": "paper PMC5540273", "about": "(PLoS ONE, 2017);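 also: KINOMEscan kinase panel screen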", "data": [{"system": "MAST1", "details": "concentration: 1 μM, replicates: in singlicate; n = 1", "units": {"%Inh": "%"}, "values": [{"smiles": "CC(C)(C)c1ccc2nccc(Nc3cccc(O)c3)c2c1", "note": "[GW856795]", "%Inh": 22}, {"smiles": "COc1cc2c(cc1OCCN1CCNCC1)ncc1c3ccc(C#N)cc3[nH]c21", "%Inh": 83}, {"smiles": "COc1cc(Nc2nccc(-c3c(-c4cccc(NC(=O)c5c(F)cccc5F)c4)nn4ccccc34)n2)cc(OC)c1OC", "note": "[GSK323521]", "%Inh": 0}, {"smiles": "Cc1ccc(S(=O)(=O)Nc2ccc(Nc3nccc(Nc4cccc5[nH]ncc45)n3)cc2)cc1", "note": "[GSK581271]", "%Inh": 7}, {"smiles": "CCc1ccc(-c2ccc3c(c2)-c2c(cnn2C)S(=O)(=O)N3C)cc1", "%Inh": 0}, {"smiles": "O=C(Nc1cccc(-c2nn3ncccc3c2-c2ccnc(Nc3ccccc3)n2)c1)c1c(F)cccc1F", "note": "[GSK198271]", "%Inh": 0}, {"smiles": "Fc1ccc(-c2ncn(C3CCNCC3)c2-c2ccnc(Oc3ccc(-c4ccccc4)cc3)n2)cc1", "note": "[SB-245391]", "%Inh": 36}, {"smiles": "CN(c1ccc(NC(=O)Nc2cc(C(F)(F)F)ccc2F)cc1)c1ccnc(Nc2ccc(S(N)(=O)=O)cc2)n1", "note": "[GW809893]", "%Inh": 18}, {"smiles": "CC(=O)Nc1nc2cnc(Nc3cc(NC(=O)c4cccc(C5(C#N)CC5)c4Cl)ccc3C)nc2s1", "%Inh": 23}, {"smiles": "Cl.c1ccc(-c2ccc3c(Nc4ccc5[nH]ncc5c4)ccnc3c2)nc1", "note": "[GW440137]", "%Inh": 0}, {"smiles": "COc1cc(Nc2ncc3c(C)nc(-c4cc5ccccc5[nH]4)n3n2)cc(OC)c1OC", "note": "[GW869516]", "%Inh": 13}, {"smiles": "COC(=O)Nc1nc2ccc(Oc3ccc(NC(=O)Nc4cc(C(F)(F)F)ccc4F)cc3)cc2n1C.Cl", "note": "[GW692089]", "%Inh": 23}, {"smiles": "Nc1n[nH]c2cnc(-c3ccccc3)cc12", "note": "[SB-642124]", "%Inh": 14}, {"smiles": "COc1cc(Nc2nccc(N3CCC(NC(=O)Nc4cccc(C(C)=O)c4)C3)n2)cc(OC)c1OC", "note": "(stereo not shown) [GSK1379753]", "%Inh": 0}, {"smiles": "O=C(NC1CCN(c2ccnc(Nc3ccc(F)cc3)n2)C1)c1cc2ccccc2s1", "note": "(stereo not shown) [GSK1379716]", "%Inh": 0}, {"smiles": "c1ccc(-c2cnc3nccnn23)cc1", "note": "[AH20685]", "%Inh": 0}, {"smiles": "Nc1ncnc2c1nc(-c1ccccc1)n2-c1ccccc1", "note": "[SKF-97293]", "%Inh": 47}, {"smiles": "CN(C)Cc1ccc(-c2ccc3c(Nc4ccc(Oc5ccccn5)cc4)ccnc3c2)o1", "note": "[GW567148]", "%Inh": 11}, {"smiles": "COc1cc(Nc2nccc(N3CCC(NC(=O)c4cc5ccccc5s4)C3)n2)cc(OC)c1OC", "note": "(stereo not shown) [GSK1379760]", "%Inh": 1}, {"smiles": "Cl.Cl.NCC(NCc1ccc(-c2ccnc3[nH]ccc23)s1)c1ccccc1", "note": "(stereo not shown) [GSK1321565]", "%Inh": 11}, {"smiles": "Cl.NC(=O)c1cccc(Nc2nccc(Nc3ccc(Oc4c(Cl)cccc4Cl)c(Cl)c3)n2)c1", "note": "[GW659009]", "%Inh": 0}, {"smiles": "O=C(Nc1ccccc1F)NC1CCN(c2ccnc(Nc3ccc(F)cc3)n2)CC1", "note": "[GSK1379800]", "%Inh": 0}, {"smiles": "Cc1ccc(C(=O)N2CC[C@@H](O)C2)cc1-n1c(C)cc(OCc2ccc(F)cc2F)c(Br)c1=O", "%Inh": 0}, {"smiles": "CN(C)S(=O)(=O)c1cc(-c2ccc3nccc(-c4cccc(S(N)(=O)=O)c4)c3c2)cnc1N", "note": "[GSK1669921]", "%Inh": 0}, {"smiles": "O=c1[nH]cc(-c2ccc(N3CCOCC3)cc2)c2sc(-c3cn[nH]c3)cc12", "note": "[GSK2276055]", "%Inh": 0}, {"smiles": "CCCCc1nn2ncccc2c1-c1ccnc(Nc2ccc(N3CCN(C)CC3)cc2)n1", "note": "[GW684941]", "%Inh": 31}, {"smiles": "O=C(Nc1cccc(-c2nn3ccccc3c2-c2ccnc(Nc3cccc(F)c3)n2)c1)c1c(F)ccc(F)c1Cl", "note": "[GSK357952]", "%Inh": 0}, {"smiles": "c1ccc(-c2n[nH]cc2Nc2ccnc3ccccc23)nc1", "note": "[GW694077]", "%Inh": 3}, {"smiles": "COc1cc(Nc2nccc(-c3c(-c4cccc(NC(=O)c5c(F)cccc5F)c4)nn4ncccc34)n2)cc(OC)c1OC", "note": "[GSK327238]", "%Inh": 0}, {"smiles": "COc1cccc(C(=O)Nc2cccc(Oc3ccc4nc(NC(=O)C5CC5)cn4n3)c2)c1", "%Inh": 0}, {"smiles": "COCCOCCOc1cc2ncc3c4ccc(C#N)cc4[nH]c3c2cc1OC", "%Inh": 69}, {"smiles": "Nc1ncc(-c2ccc3nccc(-c4ccncc4)c3c2)cc1S(=O)(=O)N1CCOCC1", "note": "[GSK1627798]", "%Inh": 0}, {"smiles": "Cc1cccc(NC(=O)Nc2ccc(Oc3ncnc4ccn(C)c34)cc2)c1", "%Inh": 0}, {"smiles": "CN1CCN(Cc2cccc(-c3ccc4c(Nc5ccc(Oc6ccccc6)cc5)ccnc4c3)c2)CC1", "note": "[GW578342]", "%Inh": 47}, {"smiles": "COc1cccc(C2=C(Nc3ccc(Cl)c(C(=O)O)c3)C(=O)NC2=O)c1", "note": "[SB-390769]", "%Inh": 0}, {"smiles": "COc1ccc(Nc2nccc(NCCNC(=O)c3cc4ccccc4s3)n2)cc1", "note": "[GSK1379896]", "%Inh": 0}, {"smiles": "COc1ccc(CNC(=O)NC2CCN(c3ccnc(Nc4ccc(F)cc4)n3)CC2)cc1", "note": "[GSK1379788]", "%Inh": 3}]}]}
